For 14 molecules, outcome and AC50 results are on record in PubChem BioAssay (EPA / NIEHS).

Values joined by “and” are separate entries in the source; they are usually repeats but may differ in a detail not shown here. Equal values may be shown once. Results filed as inconclusive are left out. The source holds several records for some structures; these can differ, active in one and inactive in another. Active and inactive are the calls of the source. Rule for the calls, unless noted: active = hit-call score of the fitted dose curve at least 0.9, where 1 is the maximum; inconclusive = response in the unintended direction; inactive = score below 0.9.

Test [1] is described as follows: CCTE_Simmons_CellTiterGLO_HEK293T: Viability Assessment in CCTE's Assays for Thyroperoxidase (TPO) Inhibition, Simmons Lab (AID 2283665). An outline of the steps:
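HEK293T cells in DMEM with 1% FBS were dosed with 8 concentrations (5 nM–87.5 uM final, 0.5% DMSO) for 24 hr at 37C; ATP content was read by CellTiter-Glo luminescence, loss-of-signal versus DMSO, three biological replicates.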
On the technique in general: In ATP-based viability assays light output follows the ATP content of the culture.

Test [2] can be described thus: Tanguay_ZF_120hpf_TR_legacy: (Legacy) Oregon State University Tanguay Lab 120 Hour Post-fertilization zebrafish Assay for Touch Response (AID 2283667). An outline of the steps:
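Tropical 5D wild-type zebrafish embryos statically exposed to 120 hpf at 28°C, sealed and dark-covered, 0.64% DMSO final; touch response scored as present/absent by brightfield microscopy at 120 hpf. Trimethyltin chloride 5 uM positive control; dead embryos not scored.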

Test [3] can be described thus: Tanguay_ZF_120hpf_ActivityScore_legacy: (Legacy) Oregon State University Tanguay Lab 120 Hour Post-fertilization zebrafish Assay Score for Activity (AID 2283742).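 For AC50: dechorionated Tropical 5D wild-type zebrafish embryos held singly per well; static exposure from 6 hpf until 120 hpf at 28 °C.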 Put shortly:
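Dechorionated Tropical 5D embryos, one per well from 6 hpf, statically exposed to 120 hpf at 28 °C in 0.64% DMSO. Mortality and malformations scored binary by brightfield microscopy; activity score combines 18 endpoints, fitted positively versus DMSO.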

Test [4] is described as follows: CCTE_Padilla_ZF_144hpf_TERATOSCORE: (Legacy) CCTE's 144 Hour Post-fertilization zebrafish Assay Teratoscore, Padilla Lab (AID 2283679; active = hit-call score of the fitted dose curve at least 0.9, where 1 is the maximum; inactive = score below 0.9;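 for AC50: zebrafish embryos with chorions exposed by immersion from 6-8 hpf to 5 dpf with daily renewal; teratogenicity score from eye scoring of death hatching and malformations at 144 hpf; higher score means more developmental defects relative to DMSO baseline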). An outline of the steps: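 Larvae scored by eye at 144 hpf for death, hatching and malformations after a day in clean Hanks'. Before that, daily-renewed exposure at 80 uM (0.4% DMSO, 26C) from roughly 6-8 hpf through 5 dpf, 4 embryos per chemical.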

Test [5] is described as follows: STM_H9_OrnithineISnorm_perc: Stemina devTOX quickPredict H9 human embryonic stem cell (hESC)-based Assay for Ornithine (ORN) Metabolite Biomarker, Normalized (AID 2283712; active = hit-call score of the fitted dose curve at least 0.9, where 1 is the maximum; inactive = score below 0.9;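 note: ornithine released into spent medium during last day measured by mass spectrometry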). Put shortly:
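Undifferentiated pluripotent H9 hESCs were exposed to compound for 72h, with media and compound replaced every 24h. Ornithine in final 24-h conditioned media was measured by UPLC-HRMS, normalized to 13C-labeled spike-in standard and to median 0.1% DMSO control.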

The nature of test [6]: STM_H9_CystineISnorm_perc: Stemina devTOX quickPredict H9 human embryonic stem cell (hESC)-based Assay for Cystine (CYSS) Metabolite Biomarker, Normalized (AID 2283713; active = hit-call score of the fitted dose curve at least 0.9, where 1 is the maximum; inactive = score below 0.9). Put shortly:
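Undifferentiated H9 hESCs were exposed to compound for 72h, with medium and compound replaced every 24h. Final-24h conditioned medium was deproteinized and analyzed by UPLC-HRMS. Cystine EIC area was normalized to spiked C13 standard and 0.1% DMSO median.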

Test [7] can be described thus: STM_H9_OrnCyssISnorm_ratio: Stemina devTOX quickPredict H9 human embryonic stem cell (hESC)-based Assay for Ornithine (ORN):Cystine (CYSS) Ratio (AID 2283714). An outline of the steps: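 Undifferentiated H9 hESCs exposed 72 h, media and compound replaced every 24 h; final 24-h conditioned media deproteinized and analysed by UPLC-HRMS against C13 spike-ins. Value is the internal-standard-normalized ORN/CYSS ratio versus 0.1% DMSO.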

Test [8] is described as follows: CEETOX_H295R_MTT_cell_viability: Viability Assessment in the CeeTox HT-H295R MTT Assay (AID 2283718; active = hit-call score of the fitted dose curve at least 0.9, where 1 is the maximum; inactive = score below 0.9;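 for AC50: curve fitted both ways so AC50 may mark viability loss or gain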). Put shortly:
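Human H295R adrenal cells, prestimulated 48 h with 10 uM forskolin, were exposed 48 h to chemicals in 0.1% DMSO. Viability was measured in the same wells by MTT (0.5 mg/ml, 4 h, 37 C), absorbance 570/650 nm, as percent of controls.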

Read-out in test [9]: Cytochrome P450 (CYP24A1_1), CYP24A1 (gene 1591)
The experiment in a line: LTEA_HepaRG_CYP24A1_1: Life Technologies and Expression Analysis (LTEA) Assay for Cytochrome P450 (CYP24A1_1) using HepaRG (AID 2283671; active = hit-call score of the fitted dose curve at least 0.9, where 1 is the maximum; inactive = score below 0.9). The following applies: mRNA level, 48 h; actives raise or lower the signal. An outline of the steps:
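Differentiated human HepaRG cells in serum-free induction medium, exposed 48 h in duplicate to eight half-log concentrations from 100 uM top, 0.5% DMSO. Transcript measured by TaqMan qRT-PCR, normalised to ACTB, GAPDH, POLR2A; bidirectional fitting versus DMSO.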

Test [10] in a line: ArunA_CellTiter_hNC: Viability Assessment in the ArunA Biomedical's Oris Neural Crest (hNC) Cell Migration Assay (AID 2283752). Put shortly:
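Human H9-derived neural crest stem cells were plated at 60,000 per well on Matrigel in growth medium with LIF and bFGF, incubated 16 h at 37C, then exposed to chemical for 72 h. Viability was read with CellTiter Aqueous One as loss of signal versus DMSO.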

Test [11] in a line: ArunA_CellTiter_hNP: Viability Assessment in the ArunA Biomedical's Oris Neural Crest (hNC) Cell Migration Assay (AID 2283753). An outline of the steps:
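H9-derived hNP1 neuroprogenitors, 60,000/well on Matrigel, cultured 16 h, then 72 h chemical exposure in test medium. Cell titer via CellTiter Aqueous One; positive-direction fit vs DMSO.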

Test [12] is described as follows: ArunA_Migration_hNP: ArunA Biomedical's Oris Neuroprogenitor (hNP) Cell Migration Assay (AID 2283754). Put shortly:
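Human H9-derived hNP1 neuroprogenitors on Matrigel with LIF/bFGF, plated around seeding stoppers for 16 h at 37C; stoppers removed at start of 72 h chemical exposure. Calcein-AM staining, fluorescence 494/517 nm in detection zone; loss-of-signal vs DMSO; cytochalasin D control.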

Test [13] can be described thus: ArunA_Migration_hNC: ArunA Biomedical's Oris Neural Crest (hNC) Cell Migration Assay (AID 2283755). Put shortly:
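Human H9-derived neural crest stem cells, 60,000/well on Matrigel, 16 h at 37C, then 72 h chemical exposure after seeding-stopper removal. Migration into detection zone read as calcein-AM fluorescence (ex494/em517), relative to DMSO.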

Test [14] can be described thus: ArunA_NOG_NucleusCount: ArunA Biomedical's Neurite Outgrowth (NOG) Assay for Nucleus Count (AID 2283756). An outline of the steps: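 Human H9-derived differentiated neurons were exposed for 48 h right after seeding. Hoechst-stained nuclei gated by size and intensity were counted by automated high-content imaging as viable neurons. Loss of signal vs DMSO.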
Test [15] is described as follows: ArunA_NOG_NeuriteLength: ArunA Biomedical's Neurite Outgrowth (NOG) Assay for Neurite Length (AID 2283757). Put shortly:
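Differentiated human H9-derived neurons were exposed for 48 h from seeding, then stained with Hoechst and βIII-tubulin. Automated high-content imaging gave total neurite length per valid neuron, counting processes >10 um. Loss of signal was scored versus DMSO.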

A short description of test [16]: ArunA_NOG_NeuritesPerNeuron: ArunA Biomedical's Neurite Outgrowth (NOG) Assay for Neurites Per Neuron (AID 2283758). Put shortly: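 Differentiated human H9-derived neurons exposed to chemicals for 48 h from seeding, then stained with Hoechst and βIII-tubulin/DyLight 488. Automated imaging counted neurites (processes >10 um) per valid neuron; loss of signal versus DMSO scored.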

Test [17] can be described thus: ArunA_NOG_BranchPointsPerNeurite: ArunA Biomedical's Neurite Outgrowth (NOG) Assay for Branch Points Per Neurite (AID 2283759). Put shortly:
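Automated image analysis traced neurites (processes >10 um) from valid cell bodies after Hoechst and βIII-tubulin staining. hNN cells from H9 embryonic stem cells, 48 h exposure. Fitted bidirectionally against DMSO.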

`O=C(O)CCN(C1(C(=O)NO)CCCC1)S(=O)(=O)c1ccc(Oc2ccc(F)cc2)cc1`: the result in test [1], in [2] and in test [3] was inactive.

Consider `Nc1cccc(N)c1`, for which the result in test [1], in test [2] and in [3] was inactive.

Usually AC50 stands for the concentration giving half of the maximal activity seen. In the case of `COc1cccc(-c2ccc(/C=C\CN3CCCCCC3)cc2Cl)c1`, the molecule was called inactive in [2] and in test [8]. Besides, the AC50 was 2.73 µM (active) in test [4]; 3.59 µM (active) in test [5]; 4.11 µM (active) in [6]; 3.97 µM (active) in [7]; 41.8 µM (active) in test [3].

Regarding `CC(C)CCCCCCOC(=O)c1ccc(C(=O)OCCCCCCC(C)C)c(C(=O)OCCCCCCC(C)C)c1`, the molecule was called inactive in [2], in test [9] and in test [3].

Regarding `COC(=O)CC(=O)OC`, the outcome in [2], in [4] and in test [3] was inactive.

Take `CCCCC(CC)COC(=O)CCCCCCCCC(=O)OCC(CC)CCCC` (stereo not drawn): the molecule was classed as inactive in test [2], in test [4] and in test [3].

Regarding `COCCOCCOCCOC`, the call in [2], in test [4], in test [5], in test [6], in test [7] and in [3] was inactive.

Consider `CC(C)=CCC/C(C)=C/CO`, for which the result in test [2] and in test [3] was inactive. Moreover, the AC50 in test [4] was 15.4 µM (active).

On to `CC(C)CCCCCCCOC(=O)CCCCC(=O)OCCCCCCCC(C)C`, for which the molecule was called inactive in [2], in test [4] and in [3].

`CC(C)c1cccc(C(C)C)c1N1C(=O)c2ccc(O)cc2C1=O`: the molecule was called inactive in [2], in [9], in test [14], in [15] and in test [17]. In addition, the AC50 in [4] was 4.71 µM (active); in test [5], 27.8 µM (active); in [6] it was 24 µM (active); in test [7], 14.9 µM (active); in [8] it was 3.83 µM (active); in test [3], 29.5 µM (active). Further, the AC50 was 4.05 µM (active) and 11.8 µM (active) in test [10]; 20.7 µM (active) in test [11]; 7.81 µM (active) and 3.04 µM (active) in test [12]; 7.71 µM (active) and 2.24 µM (active) in [13]; 13.3 µM (active) in test [15]; 5 µM (active) and 13.3 µM (active) in test [16].

Consider `CCOC(=O)COc1ccc2c(c1)CC(NCC(O)c1cccc(Cl)c1)CC2` (stereo not drawn), for which the molecule was classed as inactive in test [2]. For the same molecule, the AC50 is 6.13 µM (active) in [4] and 30 µM (active) in test [3].

On to `COc1ccc(-n2nc(C(F)F)cc2-c2ccc(S(C)=O)cc2)cc1` (stereo not drawn), for which the AC50 in test [2] is 38.2 µM (active); in test [4], 88.9 µM (active); in [3], 151 µM (active). Further, in test [8], the molecule was called inactive.

Consider `O=C(NS(=O)(=O)/C=C/c1ccccc1)c1ccc(F)cc1Cl`, for which the outcome in [2], in test [4] and in [3] was inactive. Besides, in test [8], the AC50 is 11.2 µM (active).

For `COc1ccc2sc(C(=O)Nc3nnn[nH]3)c(OC(C)C)c2c1`, the molecule was called inactive in [2] and in test [3]. For the same molecule, the AC50 in test [4] is 34.4 µM (active); in [5] it was 1.33 µM (active); in test [6], 1.65 µM (active); in test [7], 1.52 µM (active).
